In PubChem BioAssay (EPA / NIEHS):
Calls of active or inactive are those of the source. The calls were made as follows: active = hit-call score of the fitted dose curve at least 0.9, where 1 is the maximum; inactive = score below 0.9.

What was measured:
Details in all cases: mRNA level, 48 h; actives raise or lower the signal
[1] = read-out: Fatty acid synthase (Homo sapiens) (UniProt P49327); assay: LTEA_HepaRG_FASN: Life Technologies and Expression Analysis (LTEA) Assay for Fatty Acid Synthase (FASN) using HepaRG (AID 2283448)
Procedure, shortened: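 Transcript-level assay: HepaRG liver cells are treated for 48 h across an eight-point range topping at 100 uM, and FASN mRNA, normalized to three housekeeping genes, is compared with DMSO controls in both directions.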

[2] = read-out: Cyclin D2 (CCND2), CCND2 (gene 894); assay: LTEA_HepaRG_CCND2: Life Technologies and Expression Analysis (LTEA) Assay for Cyclin D2 (CCND2) using HepaRG (AID 2283449)
Procedure, shortened: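 Read-out is CCND2 mRNA level measured by qRT-PCR in human HepaRG liver cells and normalised to three housekeeping genes. Chemicals were applied for 48 h at up to 100 uM, with gain or loss fitted relative to 0.5% DMSO.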

[3] = read-out: Cyclin Dependent Kinase Inhibitor 1A (CDKN1A), CDKN1A (gene 1026); assay: LTEA_HepaRG_CDKN1A: Life Technologies and Expression Analysis (LTEA) Assay for Cyclin Dependent Kinase Inhibitor 1A (CDKN1A) using HepaRG (AID 2283450)
Procedure, shortened: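 Cryopreserved HepaRG cells were plated and cultured 48 h, then switched to serum-free induction medium. Chemicals (eight half-log concentrations, top 100 uM, 0.5% DMSO) were applied for 48 h. Lysates underwent qRT-PCR for CDKN1A with housekeeping normalization.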

[4] = read-out: Cyclin D1 (CCND1), CCND1 (gene 595); assay: LTEA_HepaRG_CCND1: Life Technologies and Expression Analysis (LTEA) Assay for Cyclin D1 (CCND1) using HepaRG (AID 2283451);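 as to AC50: TaqMan qRT-PCR transcript level normalised to ACTB GAPDH and POLR2A housekeeping genes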
Procedure, shortened: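 Human liver HepaRG line; 48 h dosing, 8 conc. ≤100 uM, 0.5% DMSO; TaqMan qRT-PCR mRNA, 3 housekeeping genes; bidirectional curve fit vs DMSO.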

[5] = read-out: catalase (CAT), CAT (gene 847); assay: LTEA_HepaRG_CAT: Life Technologies and Expression Analysis (LTEA) Assay for catalase (CAT) using HepaRG (AID 2283452)
Procedure, shortened: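 Expression of CAT was quantified by TaqMan qRT-PCR with ACTB/GAPDH/POLR2A normalization after 48 h chemical exposure of HepaRG. Eight-point half-log series, top 100 uM, in 0.5% DMSO; gain or loss fitted against vehicle.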

[6] = read-out: flavin-containing dimethylaniline monooxygenases 3 (FMO3), FMO3 (gene 2328); assay: LTEA_HepaRG_FMO3: Life Technologies and Expression Analysis (LTEA) Assay for flavin-containing dimethylaniline monooxygenases 3 (FMO3) using HepaRG (AID 2283453);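 as to AC50: FMO3 transcript by TaqMan qRT-PCR normalized to ACTB GAPDH and POLR2A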
Procedure, shortened: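 HepaRG, 48 h exposure, 8-pt half-log series from 100 uM, 0.5% DMSO vehicle, duplicates; FMO3 transcript by Fluidigm TaqMan qRT-PCR, housekeeping-normalized; gain/loss fit vs DMSO.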

[7] = read-out: Cytochrome P450 (CYP1A1), CYP1A1 (gene 1543); assay: LTEA_HepaRG_CYP1A1: Life Technologies and Expression Analysis (LTEA) Assay for Cytochrome P450 (CYP1A1) using HepaRG (AID 2283454)
Procedure, shortened: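 Induction of CYP1A1 mRNA in a human hepatic cell line was measured 48 h after dosing, with 1 mM phenobarbital as induction positive control and 0.5% DMSO vehicle as baseline for bidirectional curve fitting.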

[8] = read-out: CFLAR gene, CFLAR (gene 8837); assay: LTEA_HepaRG_CFLAR: Life Technologies and Expression Analysis (LTEA) Assay for CFLAR gene using HepaRG (AID 2283455)
Procedure, shortened: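 HepaRG, 48 h exposure, 8-pt conc-response (100 uM top, half-log), 0.5% DMSO vehicle, duplicates. CFLAR expression by qRT-PCR; ACTB/GAPDH/POLR2A normalization; gain or loss fit vs DMSO baseline.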

[9] = read-out: Forkhead box O1 (FOXO1), FOXO1 (gene 2308); assay: LTEA_HepaRG_FOXO1: Life Technologies and Expression Analysis (LTEA) Assay for Forkhead box O1 (FOXO1) using HepaRG (AID 2283456)
Procedure, shortened: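 Readout is FOXO1 transcript level by multiplexed qRT-PCR against three housekeeping genes, curve-fitted in both directions relative to 0.5% DMSO vehicle. Human HepaRG cultures received chemicals for 48 h, up to 100 uM in half-log steps.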

[10] = read-out: growth arrest and DNA damage 45 (GADD45A), GADD45A (gene 1647); assay: LTEA_HepaRG_GADD45A: Life Technologies and Expression Analysis (LTEA) Assay for growth arrest and DNA damage 45 (GADD45A) using HepaRG (AID 2283458)
Procedure, shortened: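 Human HepaRG liver cells are treated in duplicate for 48 h with chemicals in 0.5% DMSO, highest concentration 100 uM. Expression is read by qRT-PCR and analyzed in both directions against vehicle.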

[11] = read-out: Forkhead box O3 (FOXO3), FOXO3 (gene 2309); assay: LTEA_HepaRG_FOXO3: Life Technologies and Expression Analysis (LTEA) Assay for Forkhead box O3 (FOXO3) using HepaRG (AID 2283459)
Procedure, shortened: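 HepaRG, 48 h post-dose; 8 conc., half-log from 100 uM, 0.5% DMSO, duplicates; serum-free induction medium. Readout: FOXO3 mRNA, TaqMan qRT-PCR, housekeeping-normalized. Bidirectional curve fit vs DMSO baseline.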

[12] = read-out: ABC Transporter (ABCB1), ABCB1 (gene 5243); assay: LTEA_HepaRG_ABCB1: Life Technologies and Expression Analysis (LTEA) Assay for ABC Transporter (ABCB1) using HepaRG (AID 2283460)
Procedure, shortened: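 Expression of ABCB1 was quantified by qRT-PCR against three housekeeping genes after human HepaRG cultures received test chemicals for 48 hours. Concentrations spanned eight half-log steps topping at 100 uM in 0.5% DMSO; gain or loss of signal was fitted relative to vehicle.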

[13] = read-out: growth arrest and DNA damage 45 (GADD45B), GADD45B (gene 4616); assay: LTEA_HepaRG_GADD45B: Life Technologies and Expression Analysis (LTEA) Assay for growth arrest and DNA damage 45 (GADD45B) using HepaRG (AID 2283461)
Procedure, shortened: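 Values are bidirectional concentration-response fits against 0.5% DMSO controls. Underlying data: qRT-PCR mRNA levels in human HepaRG liver cells treated 48 h in serum-free induction medium, eight concentrations topping at 100 uM.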

[14] = read-out: ABC Transporter (ABCC3), ABCC3 (gene 8714); assay: LTEA_HepaRG_ABCC3: Life Technologies and Expression Analysis (LTEA) Assay for ABC Transporter (ABCC3) using HepaRG (AID 2283462)
Procedure, shortened: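 Differentiated HepaRG liver cells receive test chemicals at eight concentrations (max 100 uM) for 48 h. Expression of ABCC3 is quantified by qRT-PCR against ACTB, GAPDH and POLR2A, and activity is fitted in both directions against the DMSO control.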

[15] = read-out: ABC Transporter (ABCB11), ABCB11 (gene 8647); assay: LTEA_HepaRG_ABCB11: Life Technologies and Expression Analysis (LTEA) Assay for ABC Transporter (ABCB11) using HepaRG (AID 2283463)
Procedure, shortened: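 ABCB11 transcript levels are read by Fluidigm TaqMan qRT-PCR after 48 h chemical treatment of human HepaRG cells. Concentrations span 100 uM downward in half-log steps with 0.5% DMSO; gain or loss is fitted against DMSO controls.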

[16] = read-out: ABC Transporter (ABCC2), ABCC2 (gene 1244); assay: LTEA_HepaRG_ABCC2: Life Technologies and Expression Analysis (LTEA) Assay for ABC Transporter (ABCC2) using HepaRG (AID 2283464)
Procedure, shortened: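 Gene expression of ABCC2 was determined by qRT-PCR in HepaRG cells exposed 48 h to chemicals (highest 100 uM, half-log dilutions). Activity was fitted in both directions relative to 0.5% DMSO vehicle.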

[17] = read-out: Broad substrate specificity ATP-binding cassette transporter ABCG2 (Homo sapiens) (UniProt Q9UNQ0); assay: LTEA_HepaRG_ABCG2: Life Technologies and Expression Analysis (LTEA) Assay for ABC Transporter (ABCG2) using HepaRG (AID 2283465)
Procedure, shortened: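 Read-out is ABCG2 mRNA induction or loss quantified by qRT-PCR after 48 h chemical treatment of human HepaRG cells, normalized to three housekeeping genes. Concentrations reached 100 uM top in half-log steps; fitting was bidirectional against 0.5% DMSO.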

[18] = read-out: ATP-citrate lyase (ACLY), ACLY (gene 47); assay: LTEA_HepaRG_ACLY: Life Technologies and Expression Analysis (LTEA) Assay for ATP-citrate lyase (ACLY) using HepaRG (AID 2283466)
Procedure, shortened: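 HepaRG, 48 h exposure, 8-pt half-log dilutions (top 100 uM), 0.5% DMSO. Readout: ACLY mRNA, TaqMan qRT-PCR, housekeeping-normalized (ACTB/GAPDH/POLR2A). Bidirectional curve fit vs DMSO.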

[19] = read-out: Peroxisomal acyl-coenzyme A oxidase 1 (ACOX1) gene, ACOX1 (gene 51); assay: LTEA_HepaRG_ACOX1: Life Technologies and Expression Analysis (LTEA) Assay for Peroxisomal acyl-coenzyme A oxidase 1 (ACOX1) gene using HepaRG (AID 2283467)
Procedure, shortened: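 Measured by qRT-PCR against three housekeeping genes: ACOX1 transcript change in human HepaRG cells after 48 h dosing. Concentrations ran up to 100 uM in half-log steps. Curves were fitted bidirectionally relative to 0.5% DMSO.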

Measured: AC50

Chain of Broad substrate specificity ATP-binding cassette transporter ABCG2 (Homo sapiens) (Q9UNQ0 whole entry, looked up): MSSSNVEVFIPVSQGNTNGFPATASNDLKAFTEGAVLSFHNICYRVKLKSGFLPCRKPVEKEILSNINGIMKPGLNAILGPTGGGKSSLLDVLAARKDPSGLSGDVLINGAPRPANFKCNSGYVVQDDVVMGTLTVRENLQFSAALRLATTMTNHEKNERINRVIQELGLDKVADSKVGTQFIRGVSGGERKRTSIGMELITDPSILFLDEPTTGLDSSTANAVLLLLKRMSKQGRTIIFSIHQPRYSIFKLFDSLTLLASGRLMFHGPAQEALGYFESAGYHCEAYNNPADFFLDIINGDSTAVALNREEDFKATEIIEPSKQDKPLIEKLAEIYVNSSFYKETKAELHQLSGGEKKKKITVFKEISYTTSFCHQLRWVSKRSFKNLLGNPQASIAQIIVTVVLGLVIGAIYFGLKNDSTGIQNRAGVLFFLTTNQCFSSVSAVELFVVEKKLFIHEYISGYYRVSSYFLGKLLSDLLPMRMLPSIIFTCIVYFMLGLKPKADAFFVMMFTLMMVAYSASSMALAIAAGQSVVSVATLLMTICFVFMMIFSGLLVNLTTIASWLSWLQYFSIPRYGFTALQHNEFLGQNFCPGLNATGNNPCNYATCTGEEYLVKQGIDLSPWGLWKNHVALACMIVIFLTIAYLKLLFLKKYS
Chain of Fatty acid synthase (Homo sapiens) (P49327 whole entry, looked up): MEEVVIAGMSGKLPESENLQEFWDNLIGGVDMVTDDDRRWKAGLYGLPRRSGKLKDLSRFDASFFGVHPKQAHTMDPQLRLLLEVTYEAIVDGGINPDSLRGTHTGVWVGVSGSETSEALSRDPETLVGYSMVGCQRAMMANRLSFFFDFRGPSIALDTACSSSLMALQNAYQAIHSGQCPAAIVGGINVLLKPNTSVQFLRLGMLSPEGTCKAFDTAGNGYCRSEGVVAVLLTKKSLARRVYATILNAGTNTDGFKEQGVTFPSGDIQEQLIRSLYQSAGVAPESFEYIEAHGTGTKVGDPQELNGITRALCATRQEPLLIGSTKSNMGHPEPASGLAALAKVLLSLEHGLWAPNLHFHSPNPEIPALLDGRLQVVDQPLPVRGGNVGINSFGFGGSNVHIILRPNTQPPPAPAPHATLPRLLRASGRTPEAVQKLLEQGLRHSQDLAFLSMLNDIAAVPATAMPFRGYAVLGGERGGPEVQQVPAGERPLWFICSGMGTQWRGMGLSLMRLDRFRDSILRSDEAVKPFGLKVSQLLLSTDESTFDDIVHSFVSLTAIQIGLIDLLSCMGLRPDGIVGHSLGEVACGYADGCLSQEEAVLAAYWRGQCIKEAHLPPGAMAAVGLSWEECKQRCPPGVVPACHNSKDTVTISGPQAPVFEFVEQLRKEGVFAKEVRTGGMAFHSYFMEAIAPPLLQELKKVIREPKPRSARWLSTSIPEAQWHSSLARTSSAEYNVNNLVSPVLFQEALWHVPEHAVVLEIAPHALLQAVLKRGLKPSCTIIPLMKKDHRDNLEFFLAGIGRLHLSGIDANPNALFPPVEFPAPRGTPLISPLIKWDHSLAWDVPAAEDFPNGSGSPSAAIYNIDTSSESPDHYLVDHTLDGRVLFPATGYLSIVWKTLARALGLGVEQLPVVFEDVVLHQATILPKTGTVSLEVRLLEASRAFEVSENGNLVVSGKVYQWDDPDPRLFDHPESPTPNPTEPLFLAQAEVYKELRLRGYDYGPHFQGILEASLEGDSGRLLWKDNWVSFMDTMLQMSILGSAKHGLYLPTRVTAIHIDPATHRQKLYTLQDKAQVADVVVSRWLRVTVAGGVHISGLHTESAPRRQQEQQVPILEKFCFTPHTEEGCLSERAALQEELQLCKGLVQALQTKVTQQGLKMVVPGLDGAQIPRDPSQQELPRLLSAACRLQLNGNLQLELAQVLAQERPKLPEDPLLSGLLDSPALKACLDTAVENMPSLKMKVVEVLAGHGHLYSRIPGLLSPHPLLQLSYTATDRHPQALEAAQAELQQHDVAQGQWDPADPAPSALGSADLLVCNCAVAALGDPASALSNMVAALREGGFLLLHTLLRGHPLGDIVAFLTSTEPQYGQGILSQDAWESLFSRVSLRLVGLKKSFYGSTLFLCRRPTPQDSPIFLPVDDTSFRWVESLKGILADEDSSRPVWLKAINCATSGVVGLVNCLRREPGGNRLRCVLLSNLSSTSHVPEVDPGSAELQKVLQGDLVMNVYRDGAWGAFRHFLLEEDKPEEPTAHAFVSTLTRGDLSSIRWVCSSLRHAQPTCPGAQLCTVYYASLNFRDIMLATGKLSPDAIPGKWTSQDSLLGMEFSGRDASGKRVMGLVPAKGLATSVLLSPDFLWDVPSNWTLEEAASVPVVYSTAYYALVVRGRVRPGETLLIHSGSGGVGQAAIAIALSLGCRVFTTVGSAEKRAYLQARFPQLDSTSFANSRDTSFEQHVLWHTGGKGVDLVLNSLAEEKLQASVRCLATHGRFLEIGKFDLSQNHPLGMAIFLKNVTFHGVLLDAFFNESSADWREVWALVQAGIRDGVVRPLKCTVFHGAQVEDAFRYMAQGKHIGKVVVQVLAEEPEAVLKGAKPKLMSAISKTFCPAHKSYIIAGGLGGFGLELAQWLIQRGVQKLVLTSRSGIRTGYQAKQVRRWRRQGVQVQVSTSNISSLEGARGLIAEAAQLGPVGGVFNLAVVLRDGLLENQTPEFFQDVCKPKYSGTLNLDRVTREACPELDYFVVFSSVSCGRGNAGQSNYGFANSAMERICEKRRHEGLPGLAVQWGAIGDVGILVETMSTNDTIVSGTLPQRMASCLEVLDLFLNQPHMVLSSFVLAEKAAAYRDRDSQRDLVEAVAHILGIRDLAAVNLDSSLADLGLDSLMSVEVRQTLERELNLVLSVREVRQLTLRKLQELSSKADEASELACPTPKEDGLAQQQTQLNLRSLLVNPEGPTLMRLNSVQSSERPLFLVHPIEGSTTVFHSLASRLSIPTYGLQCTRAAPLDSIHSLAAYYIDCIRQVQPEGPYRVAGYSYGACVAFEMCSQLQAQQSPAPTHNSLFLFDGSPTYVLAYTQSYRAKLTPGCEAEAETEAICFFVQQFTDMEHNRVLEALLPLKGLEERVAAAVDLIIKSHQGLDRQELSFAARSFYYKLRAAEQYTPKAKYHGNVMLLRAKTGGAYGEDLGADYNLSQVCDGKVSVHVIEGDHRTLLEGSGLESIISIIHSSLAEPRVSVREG

NC(=O)N1C(=O)C(C(=O)c2cc(Cl)cs2)c2cc(F)c(Cl)cc21 (stereo unspecified)
active: [2] 28.7 µM | [4] 13.1 µM | [5] 25.1 µM | [6] 20 µM | [7] 3.31 µM | [9] 12.6 µM | [10] 36 µM | [11] 35 µM | [12] 19.4 µM | [13] 28.1 µM | [14] 12.8 µM | [15] 15.6 µM | [16] 27.7 µM | [17] 50 µM | [18] 21 µM | [19] 50 µM
inactive: [1] | [3] | [8]

CCC(C)(C)C1CCC(O)CC1 (stereo unspecified)
inactive: all assays above

CN(C)C=O
not listed: [16] | [19]
inactive: all other assays above

Cc1cc(C)c(O)c(C)c1
active: [7] 50 µM | [16] 26.8 µM
inactive: all other assays above

CCc1ccc(CCOc2ccc(CC3SC(=O)NC3=O)cc2)nc1 (stereo unspecified)
inactive: [1] | [2] | [8] | [9] | [11] | [14] | [16]
active: [3] 80.4 µM | [4] 50 µM | [5] 83.4 µM | [6] 78.7 µM | [7] 50 µM | [10] 50 µM | [12] 11.2 µM | [13] 11.9 µM | [15] 76.8 µM | [17] 36.4 µM | [18] 50 µM | [19] 0.718 µM

CCCCCCCCC(=O)O
not listed: [19]
inactive: all other assays above
